Molecules are shown by their SMILES. This is part of a sample that, as a whole, favours compounds with a hit. Of some 83,000 tested, about 20% had one in any assay.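 Assay: single dose, 48 h. Readout: percent growth (0 = no net growth; negative = cell death). Active: <10.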 Unmarked numbers belong to inactive results. Calls of active or inactive are those of the source.

Test systems include DU-145 prostate; K-562 leukemia; MALME-3M melanoma; MDA-MB-231 breast; RXF 393 renal; SF-268 CNS; SF-295 CNS; SF-539 CNS; UACC-257 melanoma; M14 melanoma; HCT-15 colon; HT29 colon; SNB-75 CNS; SNB-19 CNS; U251 CNS; PC-3 prostate; SK-MEL-5 melanoma; UACC-62 melanoma; SK-MEL-28 melanoma.
Holding throughout (assay): NCI-60 one-dose screen, 48 h (100 = growth as untreated, 0 = no growth, -100 = all killed)
Conditions in all cases: 10 µM unless noted

With `C=C1CCC2C3(C)COC(c4ccc(F)cc4)OC3CCC2(C)C1C/C=C1/C(=O)OCC1O` (configuration not stated), the growth with DU-145 prostate was -41.4% (active); in the assay with K-562 leukemia it was 11.9%; in the assay on MALME-3M melanoma it was -71.9% (active); with MDA-MB-231 breast, -45.2% (active); in the assay with RXF 393 renal it was -69.7% (active); in the assay with SF-268 CNS it was 39.7%. In addition, the growth with SF-295 CNS is -8.06% (active); in the assay with SF-539 CNS, -85.5% (active); with UACC-257 melanoma, -62.6% (active); with M14 melanoma, -68.1% (active); with HCT-15 colon it was -42.3% (active); with HT29 colon it was -4.77% (active). The growth was -21.6% (active) with SNB-75 CNS; -55.8% (active) in the assay with SNB-19 CNS; -94.4% (active) with U251 CNS; -43.6% (active) in the assay on PC-3 prostate; -90.3% (active) in the assay with SK-MEL-5 melanoma; -8.34% (active) with UACC-62 melanoma. For the same compound, the growth in the assay on SK-MEL-28 melanoma was -70.3% (active).
As to `COc1cc(C2CC(c3cc(OC)c(OC)c(OC)c3)=NN2C(C)=O)ccc1OCc1ccc(F)cc1` (configuration not stated), the growth in the assay on DU-145 prostate was 70.6%; in the assay with K-562 leukemia, 28%; with MALME-3M melanoma, 81.8%; with MDA-MB-231 breast, 61%; with RXF 393 renal, 73.7%; with SF-268 CNS, 72%. Besides, the growth is 37.7% with SF-295 CNS; 61.9% with SF-539 CNS; 68.6% in the assay on UACC-257 melanoma; 59.9% in the assay on M14 melanoma; 42.5% with HCT-15 colon; 28.1% in the assay on HT29 colon. Moreover, the growth with SNB-75 CNS is 79.5%; with SNB-19 CNS, 60.9%; in the assay on U251 CNS it was 59.9%; in the assay on PC-3 prostate, 27.7%; with SK-MEL-5 melanoma it was 29.7%; in the assay with UACC-62 melanoma, 52%. For the same compound, in the assay on SK-MEL-28 melanoma, the growth is 73.2%.
Consider `COc1cccc(COc2ccc(NC(=O)Nc3ccc(Cl)c(C(F)(F)F)c3)cc2)c1`, for which the growth with DU-145 prostate is 44.6%; with K-562 leukemia, 27.1%; in the assay with MALME-3M melanoma, 1.5% (active); in the assay with MDA-MB-231 breast, 52%; with RXF 393 renal, 51.7%; with SF-268 CNS it was 71.1%. Besides, the growth was 19.7% with SF-295 CNS; 49.6% in the assay on SF-539 CNS; 60.9% with UACC-257 melanoma; 62.6% in the assay with M14 melanoma; 11.8% in the assay on HCT-15 colon; 43.5% in the assay with HT29 colon. In addition, the growth in the assay on SNB-75 CNS is 32.1%; with SNB-19 CNS, 24.6%; in the assay with U251 CNS, 31.8%; with PC-3 prostate it was 16.3%; in the assay with SK-MEL-5 melanoma it was -77% (active); with UACC-62 melanoma, 38%. In the assay on SK-MEL-28 melanoma, the growth was 69.6%.
Take `O=C1c2c(c3c4cc(F)ccc4oc3c3[nH]c4ccc(Br)cc4c23)C(=O)N1O`: the growth in the assay with DU-145 prostate was 24.6%; in the assay on K-562 leukemia, 40.3%; with MALME-3M melanoma, 7.44% (active); with MDA-MB-231 breast, 66.4%; in the assay with RXF 393 renal it was 29.2%; with SF-268 CNS, 2.64% (active). Besides, the growth with SF-295 CNS is 20%; in the assay with SF-539 CNS, -10.9% (active); with UACC-257 melanoma, 88.5%; with M14 melanoma, 14.3%; in the assay on HCT-15 colon it was 48.1%; in the assay on HT29 colon it was 68.6%. In addition, the growth was -13.7% (active) in the assay with SNB-75 CNS; 14.2% in the assay with SNB-19 CNS; 18.5% in the assay on U251 CNS; 20.2% in the assay on PC-3 prostate; 6.06% (active) in the assay with SK-MEL-5 melanoma; 18.6% with UACC-62 melanoma. Besides, the growth in the assay with SK-MEL-28 melanoma is 43.6%.
As to `Cc1cc2nc3c4ccccc4n(CCNCCN(C)C)c3nc2cc1C`, the growth with DU-145 prostate was 17.2%; in the assay on K-562 leukemia, 0.435% (active); in the assay with MALME-3M melanoma, -96.6% (active); in the assay with MDA-MB-231 breast, 1.93% (active); with RXF 393 renal, -34.7% (active); with SF-268 CNS it was 42.5%. The growth is 20.2% with SF-295 CNS; -79.8% (active) with SF-539 CNS; -72.8% (active) in the assay on UACC-257 melanoma; -79.9% (active) in the assay with M14 melanoma; 8.66% (active) in the assay with HCT-15 colon; -40.1% (active) in the assay with HT29 colon. Also, the growth with SNB-75 CNS was 43.4%; in the assay with SNB-19 CNS it was 35.3%; in the assay with U251 CNS, 36.5%; in the assay with PC-3 prostate, 18.2%; with SK-MEL-5 melanoma, -88.9% (active); with UACC-62 melanoma, -87.8% (active). In addition, the growth in the assay with SK-MEL-28 melanoma was -68.4% (active).
On to `CCN1C(=O)N(CC)C2NNC(Sc3c(C(=O)O)c4ccccc4n(C4CCCC4)c3=O)=NC21` (configuration not stated), for which the growth in the assay on DU-145 prostate was 2.94% (active); with K-562 leukemia, 13.9%; in the assay with MALME-3M melanoma it was 72.4%; in the assay on MDA-MB-231 breast it was 12.3%; with RXF 393 renal it was 50.2%; in the assay on SF-268 CNS, 39.2%. For the same compound, the growth in the assay with SF-295 CNS was 8% (active); in the assay with SF-539 CNS it was -24.7% (active); in the assay with UACC-257 melanoma, 58.7%; with M14 melanoma it was -7.72% (active); in the assay on HCT-15 colon it was 14.7%; with HT29 colon, 0.444% (active). The growth with SNB-75 CNS was 20.9%; in the assay with SNB-19 CNS, 38.8%; in the assay on U251 CNS it was 8.79% (active); with PC-3 prostate, 36.3%; in the assay on SK-MEL-5 melanoma it was 13.8%; in the assay on UACC-62 melanoma, 47.4%. The growth in the assay with SK-MEL-28 melanoma was 54.8%.
Consider `O=C(COc1ccc(NC(=O)Nc2ccccc2)cc1)N=Nc1c(O)[nH]c2ccc([N+](=O)[O-])cc12`, for which the growth in the assay on DU-145 prostate was 33.9%; with K-562 leukemia, 10.5%; in the assay with MALME-3M melanoma, -62.7% (active); with MDA-MB-231 breast it was -42.3% (active); in the assay with RXF 393 renal it was 33.5%; in the assay with SF-268 CNS it was 46.7%. The growth in the assay with SF-295 CNS was 70.3%; in the assay on SF-539 CNS it was -70.5% (active); in the assay on UACC-257 melanoma, 27.3%; in the assay on M14 melanoma, 8.59% (active); with HCT-15 colon, 103%; in the assay on HT29 colon it was 6.92% (active). The growth is 7.51% (active) in the assay on SNB-75 CNS; 0.584% (active) in the assay on SNB-19 CNS; -72.8% (active) in the assay on U251 CNS; 2.22% (active) in the assay with PC-3 prostate; 28.4% with SK-MEL-5 melanoma; 16% in the assay on UACC-62 melanoma. Besides, the growth in the assay on SK-MEL-28 melanoma was -43.9% (active).
For the compound `Cc1cc2c(cc1Cl)C(=O)/C(=C/c1ccccc1)O2`, the growth was -94.3% (active) in the assay with DU-145 prostate; 9.17% (active) in the assay with K-562 leukemia; -46.8% (active) in the assay with MALME-3M melanoma; -36.5% (active) in the assay with MDA-MB-231 breast; -33.9% (active) with RXF 393 renal; 64% in the assay on SF-268 CNS. The growth was 24.9% in the assay with SF-295 CNS; -98.5% (active) in the assay on SF-539 CNS; 36.1% in the assay on UACC-257 melanoma; 30.9% in the assay with M14 melanoma; 13.3% in the assay on HCT-15 colon; 38.6% in the assay with HT29 colon. Also, the growth was 52.5% in the assay on SNB-75 CNS; 34.6% in the assay with SNB-19 CNS; 8.18% (active) in the assay with U251 CNS; 29.8% in the assay on PC-3 prostate; -75.4% (active) in the assay on SK-MEL-5 melanoma; 29.3% in the assay with UACC-62 melanoma. The growth in the assay with SK-MEL-28 melanoma was 49.9%.

The values above are taken from PubChem BioAssay (NCI).
